Test results reported in PubChem BioAssay (NCI).
About 83,000 compounds went through this panel and 20% of them were active in at least one assay; those are over-represented in the sample as a whole.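 96-well plates, one dose, 48 hours. Percent growth reported; active if below 10.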 A number with no mark means an inactive call. Calls of active or inactive are those of the source.

The molecules below were run on EKVX NSCLC (assay: NCI-60 one-dose screen, 48 h (100 = growth as untreated, 0 = no growth, -100 = all killed)). Conditions: 10 µM unless noted.

| Structure (SMILES) | growth |
| --- | --- |
| CN1C(=O)N(C)C2C1NN=c1s/c(=C\c3ccccc3)c(=O)n12 (stereo not drawn) | 78.5% |
| CCn1c(C)nc2cc(C(N)=O)ccc21 | 142% |
| Cc1ccc(/C=C/c2c(C(=O)/C=C/c3ccc(Cl)cc3)c(C)nc3ccccc23)cc1 | 17.6% |
| COc1ccc2[nH]c(O)c(/C=c3/cc4c(c(-c5ccc(F)c(OC)c5)n3)=Nc3ccccc3-4)c2c1 | 89.5% |
| O=C(Cc1ccc(F)c(F)c1)Nc1cc(C2(C(F)(F)F)CC2)nn1Cc1ccccc1 | 6.62% (active) |
| C#CCOc1nc(C)cc(C)c1C#N | 97.1% |
| O=C1NC(=Nc2ccc(Cl)cc2)S/C1=C\c1cn(-c2ccccc2)nc1-c1ccccc1 | 85.3% |
| COc1cccc(-c2nn(-c3ccccc3)cc2-c2ccnc(NCCNC(=O)Nc3cccc(C(F)(F)F)c3)c2)c1 | 45.1% |
| COc1cc2ncn3c(=O)c4c5c(sc4nc3c2cc1OC)CCCC5 | 83.2% |
| CCN1C(=O)N(CC)C2Nn3c(s/c(=C4\C(=O)N(C)c5ccccc54)c3=O)=NC21 (stereo not drawn) | 71.2% |
| Cc1c(C)c2c(c(C)c1OCC(=O)O)CC[C@@](C)(CCC[C@@H](C)CCC[C@@H](C)CCCC(C)C)O2 | 32.3% [50 µM] |
| Cc1occc1-c1n[nH]c(=S)n1N1C(=O)CSC1=S | 99.1% |
| COc1ccc2c(c1)O/C(=C/c1ccc(OCC(=O)c3ccccc3)cc1)C2=O | 97% |
| c1ccc(-c2nc([P+](c3ccccc3)(c3ccccc3)c3ccccc3)c(N3CCOCC3)o2)cc1 | 14.9% |
| Cc1cccc(Cc2cnc(NC(=O)/C=C/c3ccco3)s2)c1 | 33.7% |
| CCN(CC)CCCC(C)Nc1c2ccc(Cl)cc2nc2ccc(O)cc12 (stereo not drawn) | 48.6% |
| COC1=CC(=O)C[C@@H](C)[C@]12Oc1c(Cl)c(OC)cc(OC)c1C2=O | 106% |
| CC1=C(SCCC(=O)OC(C[Se]C2=C(C)C(=O)c3ccccc3C2=O)C(=O)NCCCCCC(=O)OCc2ccccc2)C(=O)c2ccccc2C1=O (stereo not drawn) | 55.8% |
| O=c1c2c3c(sc2nc(N/N=C/c2ccc(Br)cc2)n1Cc1ccccc1)CCCC3 | 74.1% |

| Structure (SMILES) | growth |
| --- | --- |
| CC(=O)O[C@]1(C(C)=O)CCC2C3C[C@H](C)C4=CC(=O)CC[C@]4(C)C3CC[C@@]21C (stereo partly drawn) | 72.6% |
| Nc1ccc2c(c1)c(N)nn2C(=O)Nc1ccc(Cc2ccccc2)cc1 | 82.3% |
| Cc1cc(NCc2cc(Nc3ccnc4cc(Cl)ccc34)ccc2F)nc(N2CCSCC2)n1 | 58.7% |
| CN(C)CCC=C1c2ccccc2C(C)(C)c2ccccc21 | 110% |
| COc1ccc(NC(=O)CSc2nc(C)c(C(C)=O)n2-c2ccc([N+](=O)[O-])cc2)cc1 | 88.1% |
| COC(=O)c1c2c(c(C)[n+]([O-])c1C)C(=O)C(NCc1ccc(F)cc1)=CC2=O | 58.8% |
| Cc1c(C(=O)NC(Cc2ccccc2)C(O)C(=O)NCc2ccc(F)cc2)[nH]c2ccccc2c1=O (stereo not drawn) | 104% |
| COC1=C(OC)C(=O)C(OC)=C(OC)C1=O | 102% |
| CCN(CC)Cc1cccc(C(=O)OC)c1 | 95.7% |
| C[C@H](NC(=O)[C@@H]1CSSC[C@@H](NC(=O)c2nc3ccccc3cc2O)C(=O)NCC(=O)N1C)c1ccccc1 | 42% |
| O=c1ssc(Cl)c1-c1ccccc1 | 94.9% |
| O=S(=O)(NCCCNc1cc(-c2c(-c3cccc(O)c3)nc3sccn23)ccn1)c1cccc(Cl)c1 | 58.6% |
| CCOC(=O)/C=C/c1cc2cc(-c3csc4ccccc34)ccc2[nH]1 | 72.7% |
| Cn1cc(-c2csc(-c3ccccc3)n2)c2cccnc21 | 4.11% [100 µM] (active) |
| O=c1[nH]nc(-c2ccccc2)c2c(-c3ccccc3)onc12 | 25.4% |
| Cc1ccccc1NC(=O)N/C(N)=N/c1nc(-c2cccc([N+](=O)[O-])c2)cs1 | 49.3% |
| COc1cc2c(cc1-c1c(C)noc1C)ncc1nc(C3CCC(F)(F)CC3)n(C3CCC(OC(F)F)CC3)c12 (stereo not drawn) | 53.9% |
| N#C/C(=C\c1ccc(Br)cc1)n1nnc2cc(F)c(F)cc21 | 69.8% |
| CSc1n(Cc2ccc3ccccc3c2)c(C)c[n+]1Cc1ccc2ccccc2c1 | 24.9% |
